# Tau fluor cs – counter-screen for tau fibril formation inhibitors; tau K18 P301L Alexa594 fluorescence, heparin fibrillization; Potency, µM (series often up to 57.7 µM); 280,000 compounds, 0.93% hits; AID 1463; also: nearly all actives have a fitted effect of over 55% in size
#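 Human tau K18 P301L (15 uM unlabeled, 0.24 uM Alexa 594-labeled) in 100 mM sodium acetate pH 7 with 20 uM heparin, 6 hr at 37 C. ThT 30 uM added, 1 hr ambient; Alexa 594 FP and total fluorescence read at 555/632 nm.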
# TRb SRC2 PPI – inhibitors of human thyroid hormone receptor beta-SRC2 interaction; P10828; TRbeta-SRC2 peptide binding, fluorescence polarization; receptor liganded with 1 µM T3; Potency, µM (doses to about 106 µM), hits mostly inhibitors; 280,000 compounds, 0.065% hits; AID 1469; also: nearly all actives have a fitted effect of over 50% in size
#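 Fluorescence polarization of 20 nM Texas Red SRC2 peptide (20-aa NR interaction domain) bound to 0.6 uM human TRb ligand-binding domain, with 1 uM T3, after 5 hr at ambient temperature; inhibition seen as decreased polarization.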
# TR SRC2 fluor cs – Texas Red fluorescence interference in TRb-SRC2 counter-screen; 280,000 compounds, 0.29% hits; TRb/SRC2 Texas Red total fluorescence interference; AID 1479; Potency, µM (series often up to 106 µM); active = well fitted curve in either direction with a large enough effect; inconclusive = small, poorly fitted or top-dose-only effect
#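 Human TRb ligand-binding domain at 0.6 uM with 20 nM Texas Red SRC2 peptide in Tris buffer containing 1 uM T3 and 5% DMSO, incubated with compound 5 h at ambient temperature. Total fluorescence (555/632 nm) calculated as parallel + 2 × perpendicular.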
# Tau FP inhib – blocks human tau fibril formation measured by polarization | P10636 | K18 P301L tau heparin fibrillization, Alexa594 FP, 6 h | Potency, µM (doses to about 57.7 µM), actives largely listed as inhibitors | 280,000 compounds, 0.39% hits | AID 1468; also: nearly all actives have a fitted effect of over 55% in size
# Target sequence (P10636 561-689 P618L limits assumed): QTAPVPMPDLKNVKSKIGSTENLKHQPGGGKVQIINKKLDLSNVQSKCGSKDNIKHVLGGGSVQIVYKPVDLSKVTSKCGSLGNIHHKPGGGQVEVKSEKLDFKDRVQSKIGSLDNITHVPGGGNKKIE
#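 Read-out: fluorescence polarization of Alexa 594-labeled tau (0.24 uM), 555 nm excitation, 632 nm emission. Mixtures held 15 uM unlabeled K18 P301L, compound and 20 uM heparin, pH 7 acetate buffer, incubated 6 hr at 37 C.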
# Tau fibril ThT – blocks human tau fibril formation measured by thioflavin T; P10636; recombinant tau K18 P301L (four-repeat tau fragment), heparin-induced fibrillization, ThT fluorescence; Potency, µM (series often up to 57.4 µM), actives largely listed as inhibitors; 270,000 compounds, 2.1% hits; AID 1460; also: nearly all actives have a fitted effect of over 55% in size
#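 Tau K18 P301L fragment (15 uM unlabeled plus 0.24 uM Alexa 594-labeled) in 100 mM sodium acetate pH 7 with compound, fibrillization induced by 20 uM heparin for 6 hr at 37 C. Thioflavin T (30 uM) added, fluorescence read after 1 hr (ex 450, em 510 nm).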
# PNC inhibitor – perinucleolar compartment assembly inhibition; activity change (PNC), negative = inhibition, % at 10 µM; 140,000 compounds, 3.1% hits; PC3M PTB-GFP, PNC prevalence imaging, 16 h; stronger effect = lower value; AID 2417;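 active = readout at or below -70, meaning at least 70% loss of cells showing the perinucleolar compartment, a nuclear body marking cancer cells; inconclusive = readout between -30 and a set limit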
#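 Read-out is percentage of cells bearing a perinucleolar compartment, from automated 20x imaging of fixed, Hoechst-stained PC3M PTB-GFP cells. Cells were seeded 4 h, then exposed 16 h to compound (23 nl of library stock) in duplicate plates.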
# A number is an active result; n = inactive; u = inconclusive; x = not tested or not shown; [ ] = remark or other dose. Most compounds without a hit are left out; they make up all but 4.6% or so of the library. Unless noted, calls follow the shape of the dose curve; as a rule, active = well fitted curve in the direction sought with a large enough effect; inconclusive = small, poorly fitted or top-dose-only effect, or another doubt; inactive = no such curve, though single readings can be large; an effect the other way counts as inactive or inconclusive.
SMILES,Tau fluor cs,TRb SRC2 PPI,TR SRC2 fluor cs,Tau FP inhib,Tau fibril ThT,PNC inhibitor
CO/N=C/C=C1/N(C)c2ccccc2C1(C)C,n,n,n,u,n,x
Cc1nc(NC(=O)c2ccccc2)sc1-c1csc(Nc2cccc(F)c2)n1,11µM[quencher],n,n,u,7.9µM,n
Cc1nn(-c2ccccn2)c2c1C(c1ccccc1Cl)C1=C(N2)c2ccccc2C1=O (stereo not given),n,n,n,n,u,u
Clc1cccc(-c2cc3nc4c(c(N5CCN(c6cnccn6)CC5)n3n2)CCCC4)c1,n,n,n,n,n,-100
CCCCCCN1C=C/C(=C\C=C(C#N)C#N)c2ccccc21,n,40µM,45µM[fluorescent],n,u,u
Cc1cccc(OCC(=O)N(Cc2ccc(N(C)C)cc2)Cc2ccco2)c1C,u,n,0.447µM[quencher],n,u,x
CCOc1ccccc1CNC(=O)C1CCN(C(=O)N2CCOc3ccc(Cl)cc32)CC1,u,n,n,u,32µM,x
CCOc1ccc(-c2nc(CSc3nnc(N)s3)cs2)cc1OC,n,n,n,n,n,-101
CCOC(=O)Cc1cc(=O)c2c(=O)n(-c3ccccc3)[nH]c2[nH]1,n,n,n,n,u,n
Cc1ccc(NC(=S)Nc2ccccn2)cc1C,n,n,n,n,n,x
C=CCSc1nc2ccccc2n1C(=O)/C=C/c1cc(OC)c(OC)c(OC)c1,n,n,n,22µM,25µM,n
Cc1cc(C(=O)N/N=C/c2cccnc2)c(C)o1,n,n,n,n,n,n
COc1cc(OC)c(C2CC(=O)N3CN(c4ccc(C)cc4)CSC3=C2C#N)cc1OC (stereo not given),n,n,n,u,28µM,n
FC(F)(F)c1ccc2c(c1)NCC1CCCN21 (stereo not given),u,n,n,n,u,x
COC(=O)C1=C(C(=O)OC)SC(=C2C(=S)C(C)(C)N(C(=O)C(C)C)c3ccccc32)S1,u,n,n,u,1µM,n
CC(=O)c1ccc(N2CCN(C(=O)Nc3ccc(F)cc3)CC2)cc1,n,n,n,n,n,x
O=C(CNC(=O)c1ccco1)OC(C(=O)c1ccccc1)c1ccccc1 (stereo not given),n,n,n,n,n,n
CC1(C)Oc2ccc3ccc(=O)oc3c2/C(=C/Nc2ccc(O)cc2)C1=O,13µM[quencher],n,n,n,n,x
CCN(CC)c1ccc(NC(=O)COCc2cc(-c3ccc4c(c3)OCO4)on2)c(C)c1,u,n,n,n,2.82µM,x
CN1C/C(=C/c2ccsc2)C(=O)/C(=C/c2ccsc2)C1,n,n,n,n,n,u
CCN(CC)CCNC(=O)c1cn(CC)c2cc(N3CCN(C(=O)c4ccco4)CC3)c(F)cc2c1=O,n,n,n,n,n,x
COc1cccc(-c2csc(NC3OC(=O)c4c3ccc(OC)c4OC)n2)c1 (stereo not given),n,n,n,n,u,x
COc1cc(C2N(c3ccc(Cl)c(Cl)c3)C(=O)C3CCCN32)cc(OC)c1OC (stereo not given),n,n,n,n,n,n
NS(=O)(=O)c1ccc(NC(=O)COC(=O)c2cn(-c3ccccc3)nc2-c2ccc(F)cc2)cc1,u,n,n,12.6µM,n,n
CCN1C(=O)C(CC(=O)Nc2ccc(F)cc2)N(CCCN2CCN(c3ccc(F)cc3)CC2)C1=S (stereo not given),13µM[quencher],n,n,u,u,x
SMILES,Tau fluor cs,TRb SRC2 PPI,TR SRC2 fluor cs,Tau FP inhib,Tau fibril ThT,PNC inhibitor
Cc1ccccc1CS(=O)(=O)CCC(=O)NCCCN1CCN(c2ccccc2F)CC1,n,n,n,n,n,n
CC1CCc2c(cc(-c3ccccc3)n2-c2ccc(C(=O)NC(C)C)cc2)C1 (stereo not given),u,n,n,11µM,u,x
COc1cccc(-c2cc(C(F)(F)F)c3c(N)c(C#N)sc3n2)c1,n,n,n,n,n,n
CCn1cc(C(=O)NCCCOC(C)C)c(=O)c2cc(S(=O)(=O)N(C)C3CCCCC3)ccc21,n,n,n,n,n,x
COc1cccc(Nc2nc3ccc(OC)cc3s2)c1,12.6µM[quencher],n,n,n,12.6µM,x
Cc1nc(SCC(=O)c2cccc([N+](=O)[O-])c2)n[nH]1,n,n,n,u,39.8µM,n
COC(=O)c1ccccc1S(=O)(=O)N(Cc1ccco1)Cc1cc2cc(OC)ccc2[nH]c1=O,n,n,n,n,n,n
CC(C)(C)c1ccc(S(=O)(=O)NNC(=O)C2CCN(Cc3cccc(F)c3)CC2)cc1,n,n,n,n,n,x
Cc1ccc(SCC(=O)NCCCN2CCOCC2)cc1,n,n,n,n,n,u
CCOC(=O)CNc1ccc2c(c1)OCO2,n,n,n,u,31.6µM,n

# Compound activity as filed in PubChem.
